Assay results published in ChEMBL document CHEMBL3988442, “University of Dundee, Small-Polar-MMV Screening Library” (2021).
Out of some 53,000 compounds screened, about 900 (1.7%) showed an effect of 50% or more. The entries come from a sample that favours strong results as a whole.

The compounds below were run on Mycobacterium tuberculosis (assay: Cornell - Phenotypic assay to identify agents that inhibit growth of Mycobacterium tuberculosis). Settings: 10 mM as filed; unlikely as a test dose.
Assay type: functional
Set-up: scale not given: direction of the effect not stated beside the values
Cc1noc(Cl)c1CCC(=O)N1CCCCC1Cn1cccn1 (stereo unspecified) was tested, and the “Percent Effect” value was -3.884%.
For O=C(Cn1ccc2ccccc21)N1CCC(Oc2ncccc2Br)CC1, the “Percent Effect” value was 58.45%.
In the case of CNC(=O)c1sc2ccccc2c1C1CCN(c2nc(C)cc(C)n2)C1 (stereo unspecified), the “Percent Effect” value is reported as 14.17%.
CCc1nccn1C1CCCN(C(=O)c2cn3c(C)cccc3n2)C1 (stereo unspecified) was tested, and the “Percent Effect” value was 3.072%.
For CCc1ccc(C(COC)NC(=O)c2ccsc2)o1 (stereo unspecified), the “Percent Effect” value was 37.56%.
For O=C(Cc1ccn[nH]1)Nc1cncc(Br)c1O, the “Percent Effect” value was 104.6%.
In the case of CN(CCS(=O)(=O)c1cc(Cl)ccc1Cl)CC(=O)Nc1cccc(F)c1, the “Percent Effect” value is reported as 108.9%.
With CNc1cc(-c2ccc(COCCN)cc2)c2cc[nH]c2n1 the “Percent Effect” value was 26.91%.
In the case of CNc1cccc(C2CN(C(=O)CNS(C)(=O)=O)CCO2)n1 (stereo unspecified), the “Percent Effect” value is reported as -23.18%.
For COc1cccc(CCC2CCCN(C(=O)c3ccccn3)C2)c1 (stereo unspecified), the “Percent Effect” value was 5.867%.
NC(=O)CN(Cc1ccc(Br)cc1)C(=O)c1ccccn1 was tested, and the “Percent Effect” value was -15.26%.
For CCOCC(=O)N1CCC(CSCc2ccco2)CC1, the “Percent Effect” value was 34.18%.
For CC(C)(C)c1ncc(C(=O)NCCNC(=O)c2cccs2)s1, the “Percent Effect” value was -14.14%.
For COCCOc1ccc(NC(=O)N(CCO)C2CC2)cn1, the “Percent Effect” value was 5.522%.
With COCC(=O)N1CCc2ncc(Cn3cncn3)n2CC1 the “Percent Effect” value was 12.01%.
CCC(CO)NCc1ccc(-c2ccc(Cl)cc2)o1.Cl (stereo unspecified) was tested, and the “Percent Effect” value was 16.24%.
In the case of CCc1ccc2c(C3CN(CC4CCC4)C3)ncn2c1.O=C(O)C(F)(F)F, the “Percent Effect” value is reported as 77.11%.
In the case of Cc1nnc(C2Cc3ccccc3CN2Cc2ncc(Cl)n2C)o1 (stereo unspecified), the “Percent Effect” value is reported as -18.28%.
In the case of COCCC(=O)NCc1ccc(-c2ccccc2C(=O)O)cn1, the “Percent Effect” value is reported as 57.39%.
In the case of Cc1nc(C)c(C(=O)N2CCc3nnc(C4CCCCN4C)n3CC2)o1 (stereo unspecified), the “Percent Effect” value is reported as 19.3%.
N#Cc1ccc(C(=O)N2CCC3(CC2)CC3)cc1 was tested, and the “Percent Effect” value was -6.813%.
N#Cc1ccc(C(=O)O)nc1/C=C/c1cccc(F)c1 was tested, and the “Percent Effect” value was 2.587%.
For CCC(C)NC(=O)c1snnc1-c1ccc(OC)cc1 (stereo unspecified), the “Percent Effect” value was 21.58%.
With Nc1nonc1C(=O)N1Cc2ccccc2OC2(CCOCC2)C1 the “Percent Effect” value was -22.02%.
COCc1nc(CNc2cccc(-c3ncon3)c2)cs1 was tested, and the “Percent Effect” value was -0.7134%.
For Oc1ccc(N2CCN(Cc3ccc(F)cc3Br)CC2)cc1, the “Percent Effect” value was 105.2%.
With Cc1ccc(CN2CCc3onc(C(=O)NC(C)C)c3C2)o1.O=C(O)C(F)(F)F the “Percent Effect” value was 1.183%.
Cc1cc2n(n1)CC(CNC1CCN(Cc3ccccc3C)CC1)CN2 (stereo unspecified) was tested, and the “Percent Effect” value was 1.638%.
For Cc1ncsc1C(=O)N1CCCC(n2cncn2)C1 (stereo unspecified), the “Percent Effect” value was -11.33%.
Cc1[nH]c2nc(CNc3ccccc3Cl)nn2c(=O)c1C was tested, and the “Percent Effect” value was 13.95%.
With CCC(C)N(Cc1cnc(OC)nc1)Cc1ccsc1 (stereo unspecified) the “Percent Effect” value was -2.85%.
For CC(C)CNc1nc(C(=O)/N=c2\[nH]nc(C(C)(C)C)s2)cs1, the “Percent Effect” value was 4.379%.
For CCS(=O)(=O)Nc1cnn(Cc2cccc(Cl)c2)c1, the “Percent Effect” value was -14.58%.
O=C(NCC(=O)N1CCc2ccccc2C1)c1ccoc1 was tested, and the “Percent Effect” value was -20.14%.
In the case of O=C(Nc1ccccc1-c1cccs1)N1CCN(CC(F)F)CC1, the “Percent Effect” value is reported as -4.883%.
O=C(O)C(F)(F)F.O=C(O)C(F)(F)F.c1cncc(OC[C@@]23CCC[C@@H]2CN(CC2CCOCC2)C3)c1 was tested, and the “Percent Effect” value was -8.459%.
For COCC(=O)N1CCOC(c2cccc(-c3cncnc3)n2)C1 (stereo unspecified), the “Percent Effect” value was -11.99%.
In the case of Cc1cnn(C2CN(Cc3nc(-c4cccnc4)no3)C2)c1, the “Percent Effect” value is reported as 3.209%.
With O=C(CCn1nc(C(F)(F)F)c(Cl)c1C1CC1)NN1CCOCC1 the “Percent Effect” value was 6.641%.
In the case of CN1CCN(c2nc(-c3cnn(C)c3)cs2)CC1, the “Percent Effect” value is reported as 19.22%.
For CCc1ncc(S(C)(=O)=O)c(C2CCCNC2)n1 (stereo unspecified), the “Percent Effect” value was 21.49%.
For Cc1occc1C(=O)Nc1ccnc(OC2CCOC2)c1 (stereo unspecified), the “Percent Effect” value was 6.262%.
With Oc1ccc(N2CCN(Cc3cc4c(cc3Br)OCCO4)CC2)cc1 the “Percent Effect” value was 104.9%.
In the case of COCc1cccc(CNc2cnn(C(C)(C)C)c(=O)c2Cl)c1, the “Percent Effect” value is reported as 17.4%.
With CCN(CC)S(=O)(=O)N1CC[C@H](c2ccccc2)[C@@H]2[C@H]1CCCCN2C the “Percent Effect” value was 1.905%.
O=C(c1cc(-c2cccs2)cs1)N1CCSCC1 was tested, and the “Percent Effect” value was 48.33%.
In the case of Cc1nonc1NC(=O)CCn1cc(Br)ccc1=O, the “Percent Effect” value is reported as 6.093%.
For Cc1c(CN2CCOCC2)c(O)n(CCc2ccccc2)c(=O)c1C#N, the “Percent Effect” value was 66.79%.
With Cn1nc2c(cc1=O)CN(CCc1nc3ccccc3c(=O)[nH]1)CC2 the “Percent Effect” value was 8.475%.
With CC(C)O[C@@H]1CC[C@H]2[C@H]1OCCN2C(=O)c1nn(C)c2ccccc12 the “Percent Effect” value was 4.286%.
With Cn1cccc1C(O)CNC(=O)COc1ccc(Cl)cc1Cl (stereo unspecified) the “Percent Effect” value was 63.83%.
Cc1nnc(NCC2(c3ccccc3)CCC2)c(C#N)c1C was tested, and the “Percent Effect” value was 47.49%.
In the case of Cc1cc(NC(=O)NCc2nccn2C)ccc1OC(C)C, the “Percent Effect” value is reported as 35.97%.
In the case of CCCN(C(=O)c1cnccn1)c1nc2c(s1)CCc1c-2cnn1C, the “Percent Effect” value is reported as 25.49%.
For CN(C)CCNC(=O)c1ccn(-c2ccc3ccccn23)n1.O=C(O)C(F)(F)F, the “Percent Effect” value was 12.93%.
In the case of COc1ccc(NC2CCCN(Cc3cnc(N(C)C)s3)C2)cc1 (stereo unspecified), the “Percent Effect” value is reported as 47.8%.
With CCc1cnc(N2C[C@H]3C[C@H](C(=O)N4CCOCC4)[C@@H](C2)O3)nc1.O=C(O)C(F)(F)F the “Percent Effect” value was 10.32%.
Cc1ccc(CN(CC(=O)NC2CCOCC2)c2ccc(F)cc2)o1 was tested, and the “Percent Effect” value was 92.31%.
With CN1CCN(C(=O)c2cc(-c3ccco3)cs2)CC1 the “Percent Effect” value was 25.84%.
CC(=O)c1cccc(NC(=O)Cn2cc(I)cn2)c1 was tested, and the “Percent Effect” value was 18.59%.
In the case of CCCNC(=O)NC(C)c1ccccn1 (stereo unspecified), the “Percent Effect” value is reported as 55.13%.
O=C(NC1CCN(CC2CCCC2)C1)N1CCC(OCC2CC2)CC1 (stereo unspecified) was tested, and the “Percent Effect” value was 51.36%.
CCc1ccc(S(=O)(=O)Nc2c(C)cccc2C(=O)O)s1 was tested, and the “Percent Effect” value was 52.73%.
In the case of Cc1ccc(CSc2nc(N)cc(NCCC(=O)N3CCCC3)n2)cc1, the “Percent Effect” value is reported as 88.28%.
In the case of Cn1cccc1C(O)CNC(=O)c1ccc2nsnc2c1 (stereo unspecified), the “Percent Effect” value is reported as 20.08%.
For O=C(c1ccccn1)N1CCC(Oc2ncccc2Cl)CC1, the “Percent Effect” value was 37.07%.
In the case of Fc1cnc(N2CCO[C@H]3[C@H](OCC4CCOCC4)CC[C@@H]32)nc1.O=C(O)C(F)(F)F, the “Percent Effect” value is reported as -12.23%.
In the case of O=C(O)C(F)(F)F.O=C(O)C(F)(F)F.c1cnc(N2CC3(CCN(Cc4cccnc4)C3)C2)nc1, the “Percent Effect” value is reported as -25.95%.
CNc1ncc2c(n1)CN(CCc1ccc(Cl)cc1)C2=O was tested, and the “Percent Effect” value was 6.698%.
CS(=O)(=O)N1CCO[C@@H]2CN(C(=O)C3CC(F)(F)C3)C[C@@H]2C1 was tested, and the “Percent Effect” value was -22.45%.
With CCn1cnnc1CNC(=O)N1CCC(O)CC1 the “Percent Effect” value was -20.2%.
For CC[C@H]1CN(C(=O)c2cccc(-n3cnnc3)n2)CC[C@@]1(C)O, the “Percent Effect” value was -27.2%.
With CC(=O)N1CCCC(c2ccnc(N(C)C)n2)C1 (stereo unspecified) the “Percent Effect” value was -19.51%.
Cc1cc(F)ccc1N1CCC(N2C[C@@H](C)[C@@](C)(O)C2)CC1 was tested, and the “Percent Effect” value was 57.75%.
For O=C(CC1COCCN1)N1CCC(N2CCc3ccccc3C2)CC1 (stereo unspecified), the “Percent Effect” value was -14.32%.
With CC(C)Nc1nc(N2CCCC2)nc2c1CN(C)CC2 the “Percent Effect” value was 33.38%.
With Cc1nnc(SCC(=O)c2cc3c(cc2Cl)NC(=O)C3)s1 the “Percent Effect” value was 21.14%.
In the case of C[C@H](NC(=O)N1CCN(c2ccc(Cl)cc2)CC1)C(=O)N1CCSCC1, the “Percent Effect” value is reported as 11.26%.
In the case of CCC1CCCCN1Cc1ncc(C(C)(C)C)o1 (stereo unspecified), the “Percent Effect” value is reported as -71.87%.
CCOc1cccc(COC(=O)c2ccc(F)cn2)n1 was tested, and the “Percent Effect” value was 26.62%.
In the case of CC(NC(=O)c1cn(CCC2CCCCC2)nn1)c1cnn(C)c1 (stereo unspecified), the “Percent Effect” value is reported as -6.193%.
With COc1cccc(-c2cc(C(=O)N3N=C(C)CC3(O)C(F)F)[nH]n2)c1 (stereo unspecified) the “Percent Effect” value was 21.19%.
With COCC(C)N1CCN(CCc2ccc3c(c2)CCO3)CC1 (stereo unspecified) the “Percent Effect” value was -12.27%.
CC(C)c1nc(-c2cc(C(=O)N3CCN(C)CC3)c3ccccn23)cs1.O=C(O)C(F)(F)F was tested, and the “Percent Effect” value was -33.65%.
COCCN1CCC(Cc2cnc(-c3ccccc3C(=O)O)cn2)CC1 was tested, and the “Percent Effect” value was -34.65%.
For CC(C)c1cc(C(=O)N2CCN(c3ncc4c(n3)CCOC4)CC2)on1, the “Percent Effect” value was -0.8267%.
With CCOC(C)c1nc(Cn2cc(-n3cccc3)cn2)cs1 (stereo unspecified) the “Percent Effect” value was 56.69%.
CCN(Cc1cccs1)S(=O)(=O)N(C)C(C)C was tested, and the “Percent Effect” value was 30.52%.
Cc1ccccc1OCC1CCCN(c2cc(N)nc(N)n2)C1 (stereo unspecified) was tested, and the “Percent Effect” value was 79.75%.
COc1cc2c(cc1CN1CCC3(CCCN(C)C3=O)C1)OCCO2 (stereo unspecified) was tested, and the “Percent Effect” value was 14.22%.
CCCc1cncnc1N1CCC(NCc2cc3ccccc3[nH]2)CC1 was tested, and the “Percent Effect” value was 109.8%.
With Cc1cnn(CC2CCCN2Cc2nnc(C(C)C)o2)c1 (stereo unspecified) the “Percent Effect” value was -69.76%.
With O=C(Cc1ccncc1)N(CCO)CCSc1ccc(Cl)cc1 the “Percent Effect” value was 12.99%.
Cc1cccnc1CN(C)C(C(=O)O)c1ccc(C(C)(C)C#N)cc1 (stereo unspecified) was tested, and the “Percent Effect” value was 37.7%.
c1nc(-c2nc(C3CCOC3)no2)cs1 (stereo unspecified) was tested, and the “Percent Effect” value was -30.96%.
Cn1ncc2c1CCCN(C(=O)C1CCCC1)C2 was tested, and the “Percent Effect” value was 10.97%.
With COCc1nc2cc(NCc3scnc3C)ccc2o1 the “Percent Effect” value was 107%.
For CCC(O)c1nc2c([nH]1)CC(C)(C)CNC2=O (stereo unspecified), the “Percent Effect” value was -22.87%.
For Cc1ncc(C(=O)NCCNc2ncccn2)s1, the “Percent Effect” value was -0.6021%.
For CCCN(C(=O)c1ccncc1)c1nc2c(s1)CCc1c-2cnn1C, the “Percent Effect” value was 54%.
NC(=O)N1CCCN(Cc2cc(F)cc(Br)c2)CC1 was tested, and the “Percent Effect” value was 17.84%.
